Potency and affinity values are given separately.
target: HMG-CoA reductase [Enterococcus faecalis] (UniProt Q9FD70); assay: inhibitors of E. faecalis class II HMGR, confirmation, biochemical, Enterococcus faecalis (AID 1233);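 also: 0% = full reaction carrier wells and 100% = background wells lacking mevalonate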; conditions: purified E. faecalis HMGR, NADPH absorbance 340 nm kinetics; series mostly up to 100 µM; inhibition: at the top concentration

inhibition, inactive:
CC(=O)c1cccc(NC(=O)Nc2csc3c2CCCC3)c1 -3.82%
CCCCNC(=O)c1ccccc1NC(=O)CCSc1ccccc1 -7.76%
CCCCn1c(=O)c2ccccc2c2ccccc2c1=O -3.5%
Cc1ccc(NC(=S)NC(=O)CC2CC(C)(C)OC2=O)cc1 (centres undefined) -9.85%
O=C(COc1cccc(NC(=O)c2ccco2)c1)c1ccc(F)cc1 1.51%
CCOC(=O)C1CCN(C(=O)CN(c2ccc3c(c2)OCCO3)S(C)(=O)=O)CC1 -2.07%
COc1ccccc1-c1c(C(F)(F)F)oc2cc(OC(=O)c3cccc([N+](=O)[O-])c3C)ccc2c1=O -3.18%
CN(CCO)c1cc(NCCCN2CCC(Cc3ccccc3)CC2)c2nonc2c1[N+](=O)[O-] -6.33%
COC(=O)c1ccccc1NC(=O)CSc1nnc(CNS(=O)(=O)c2ccc(C)cc2)n1C -6.83%
CCc1ccc(NC(=O)CSCc2ccc(C(=O)O)cc2)cc1 -6.21%
Nc1c(C(=O)c2ccccc2)sc2c1c(=O)[nH]c(=O)n2-c1ccccc1 -2.21%
CN(C(=O)COc1ncnc2c1cnn2-c1ccccc1)C1CCCCC1 -1.4%
Cc1ccc(C2C(C(=O)c3ccco3)=C(O)C(=O)N2c2nnc(C)s2)cc1 (centres undefined) -3.22%
CSc1ccc(C2CC(=O)Nc3nc(SC)[nH]c(=O)c32)cc1 (centres undefined) -0.1%
O=c1oc2ccccc2c(O)c1C=Nc1cccnc1 -2.21%
Cc1c(NS(=O)(=O)c2ccc3c(c2)Cc2ccccc2-3)c(=O)n(-c2ccccc2)n1C -2.26%
CCCCCC/C(C)=C1/SC(=S)NC1=O -9.92%
O=C(CN1CCC2(CC1)OCCO2)c1ccc2cc[nH]c2c1 1.36%
Cc1cccnc1NC(=O)Cn1nc([N+](=O)[O-])cc1C -11.3%
